# Source: the supplement of paper PMC8047044
# How the values were obtained:
# Neuro-2a [1] = assay: neurite formation score, plate-normalized to DMSO control mean 5.04 (score (0-8 scale)); higher = more or longer neurites; details: 1 µM
# Description: (§1)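 Neuro-2a mouse neuroblastoma cells in PLL-coated 96-well plates were pre-treated for 1 h in DMEM(+) with each kinase inhibitor at 1 µM, then switched to serum-free DMEM(-) with inhibitor to induce neurite outgrowth and fixed about 2-3 h later. Three blinded observers scored neurite formation from 0 (no neurites) to 8 (long neurites on almost all cells).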
# Neuro-2a [2] = assay: as above; details: 0.1 µM
# Description: as §1, with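 “at 0.1” for “at 1”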
Compound,neurite formation score (Neuro-2a [1]),neurite formation score (Neuro-2a [2])
COc1cc(N2CCC(N3CCN(C)CC3)CC2)ccc1Nc1ncc(Cl)c(Nc2ccccc2S(=O)(=O)C(C)C)n1,2.24,5.54
C[C@@H]1CCNC(=O)c2cc3ccc(C(=O)Nc4nc5ccccc5n4CCCN(C)C)cc3n21,5.29,4.92
COc1c(C)c(C(=O)c2ccc(N)c(C(=O)O)c2)n2ccccc12,4.96,5.25
Brc1c(Br)c(Br)c2n[nH]nc2c1Br,5.47,5.09
Cc1ccc(S(=O)(=O)Nc2nc3ccccc3nc2Nc2ccc3nsnc3c2)cc1,4.14,4.09
O=C(c1cccc(Cl)c1F)N1CCN(Cc2cccc(Nc3nccs3)n2)CC1,4.14,1.42
O=C(NCc1cccc(O)c1)Nc1nc(-c2ccncc2)cs1,5.02,5.25
COc1cc(-c2cc(-c3ccc(N4CCNCC4)cc3)cnc2C)cc(OC)c1OC,4.47,5.09
Cc1cc(C)nc(NS(=O)(=O)c2ccc(NC(=S)NC(=O)COc3ccc(Br)cc3Cl)cc2)n1,3.9,3.88
Cc1ccc(C(=O)Nc2cccc(C(F)(F)F)c2)cc1Nc1nc(-c2cccnc2)nc2c1cnn2C,3.96,4.25
Cc1cc(Nc2ncc(Cl)c(Nc3ccccc3S(=O)(=O)C(C)C)n2)c(OC(C)C)cc1C1CCNCC1,4.24,5.21
O=c1c(-c2ccc(O)cc2)coc2cc(O)cc(O)c12 [Genistein],4.57,3.38
COc1cc(C(=O)NC2CCN(C)CC2)c(F)cc1Nc1ncc2c(n1)N(C1CCCC1)CC(F)(F)C(=O)N2C,5.54,5.08
c1cncc(CN2CCC(n3ncc4c(N5CCOCC5)nc(-c5ccc6[nH]ccc6c5)nc43)CC2)c1,1.54,0.751
